For 19 molecules, Potency results are on record in PubChem BioAssay AID2113 (National Center for Advancing Translational Sciences (NCATS), 2009).

Inconclusive results are not listed. A call without a number means that no potency is given here. Activity calls are given as the source filed them. Calls follow the shape of the dose curve; as a rule, active = well fitted curve in either direction with a large enough effect; inconclusive = small, poorly fitted or top-dose-only effect; inactive = no such curve, though single readings can be large or run the other way.
Potency is read from the fitted curve at half-maximal effect.

This experiment addresses Lysosomal alpha-glucosidase (Homo sapiens) (UniProt P10253). The experiment in a line: Confirmation of Inhibitors and Activators of Human alpha-Glucosidase From Spleen Homogenate.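 As to Potency: fluorescence of 4-methylumbelliferone released from a fluorogenic glucopyranoside substrate at pH 5.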 The conditions noted are these: alpha-glucosidase enzyme activity; series mostly up to 60.5 µM. In outline:
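Fluorogenic assay using human spleen homogenate (1 ug) as enzyme source with 1 mM 4-methylumbelliferyl-alpha-D-glucopyranoside, pH 5.0 citrate buffer, 40 min at 37 C. 4-MU read (Ex 365/Em 440) after NaOH/glycine stop; AC50 from Hill fits.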
With `COC(=O)CSc1cc([N+](=O)[O-])ccc1NC(=O)OC`, the Potency entry was “inactive”. The result for `COc1ccc(CCn2c3c(c(=O)[nH]c2=S)CN(CC(C)C)CN3)cc1OC` reads 14.1 µM (active); that for `COc1ccc(/C=C/c2nnc(NC(=O)CSc3ccc(C)cc3)s2)cc1`, “inactive”; that for `CN(C)C=Nc1nc2ccccc2nc1N1CCCC1`, “inactive”. With `Cn1c(-c2ccco2)nc2cc3ccccc3cc21` the entry was “inactive”. The result for `CC(=O)c1ccc(N2CCN(S(=O)(=O)c3ccc4c(c3)C(=O)OC4)CC2)cc1` reads “inactive”; that for `COc1cccc2cc(-c3nc(-c4ccc(C)cc4)c(C)s3)c(=O)oc12`, “inactive”; that for `COc1cc2c(cc1OC)-c1cc(OCc3ccccc3Cl)nc(=O)n1CC2`, “inactive”. Regarding `COC(=O)c1ccccc1S(=O)(=O)N1CCOCC1`, the Potency entry was “inactive”. With `O=C(Nc1nnc(-c2cccc(F)c2)s1)Nc1ccccc1F` the entry was “inactive”; with `CC(=O)Nc1cccc2c1C(=O)NC2=O`, “inactive”; with `CC1CCc2c(nc3ncnn3c2N2CCN(c3ccccc3F)CC2)C1` (centres undefined), “inactive”. The result for `O=S(=O)(c1ccc2nc(-c3ccco3)c(-c3ccco3)nc2c1)N1CCOCC1` reads “inactive”; that for `c1ccc(-n2c(-c3cccs3)nc3nc4ccccc4nc32)cc1`, “inactive”. With `O=S(=O)(c1ccc(Cl)cc1)N1CCOCC1` the entry was “inactive”; with `NC(=O)NN=C1c2cc(S(=O)(=O)N3CCOCC3)ccc2-c2ccc(S(=O)(=O)N3CCOCC3)cc21`, “inactive”. For the molecule `O=C(c1cc2c(ccc3ccccc32)oc1=O)N1CCN(CCO)CC1`, the Potency result was “inactive”. With `COC(=O)c1cc(OC)c(OC)cc1NC(=O)CCCCCN1C(=O)CCC1=O` the entry was “inactive”; with `CCCN1CNc2c(c(=O)[nH]c(=S)n2CCc2cc(C)ccc2C)C1`, 8.91 µM (active).
